From PubChem
A selection: hits, their analogues and other compounds. The true share with any hit is near 6.9%.
CSC inhib: blocks cancer stem cells; cancer stem cell-like cells viability, luminescence; inhibition, % at 7.5 µM; 1.1% of 300,000 active; in the data active means inhibition above about 75%; tested in HMLE shEcad cells
MPTP block: inhibitors of mitochondrial permeability transition pore; isolated mouse mitochondria, Ca2+ swelling absorbance, 30 min; inhibition, % at 10 µM; 1.4% of 360,000 active; AID 602449;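 active means inhibition of 50% or more, scaled per plate between neutral and stimulator controls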
Beta cell apopt: blocks beta cell apoptosis; INS-1E cytokine-induced death, ATP luminescence, 48 h; percent of positive-control rescue, neutral wells zero; protection from apoptosis, % (test concentration not listed); 0.8% of 300,000 active; AID 435005;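 active means Every replicate reaches about 75%, or at least half do and their mean reaches it too, limit read from the data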;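 further: higher means more ATP so stronger rescue from cytokine killing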
GRIN3A LBD mod: modulates the human NR3A ligand-binding domain; Tm shift relative to glycine control, % at 25 µM; NR3A LBD differential scanning fluorimetry, Tm shift; 0% = protein alone, 100% = glycine-bound protein; 2.5% of 340,000 active;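 active means melting temperature shift of at least 10% of the positive control shift, at one fixed dose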
Mdm2 MdmX PPI: disrupts the human Mdm2-MdmX interaction. O15151+Q00987. SaOS-2 split-luciferase Mdm2/MdmX complementation, luminescence. inhibition, % at 8 µM. 3% of 330,000 active. AID 485346;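 active means inhibition of at least 50% at 8 µM in the primary screen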
Target sequence (O15151 whole entry, looked up): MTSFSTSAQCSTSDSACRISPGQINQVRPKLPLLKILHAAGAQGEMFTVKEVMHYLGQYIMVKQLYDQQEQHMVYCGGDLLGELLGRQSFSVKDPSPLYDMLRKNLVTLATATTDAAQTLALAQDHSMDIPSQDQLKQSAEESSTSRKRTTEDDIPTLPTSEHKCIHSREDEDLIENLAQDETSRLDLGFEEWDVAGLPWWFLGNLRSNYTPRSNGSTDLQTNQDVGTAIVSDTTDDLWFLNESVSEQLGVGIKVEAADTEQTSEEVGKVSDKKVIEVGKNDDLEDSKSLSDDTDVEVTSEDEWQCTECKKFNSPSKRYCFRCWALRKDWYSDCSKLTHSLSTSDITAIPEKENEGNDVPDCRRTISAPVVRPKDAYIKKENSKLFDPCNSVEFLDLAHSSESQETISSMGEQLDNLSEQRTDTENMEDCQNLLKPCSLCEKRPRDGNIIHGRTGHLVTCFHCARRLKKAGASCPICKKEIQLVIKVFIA
Target sequence (Q00987 whole entry, looked up): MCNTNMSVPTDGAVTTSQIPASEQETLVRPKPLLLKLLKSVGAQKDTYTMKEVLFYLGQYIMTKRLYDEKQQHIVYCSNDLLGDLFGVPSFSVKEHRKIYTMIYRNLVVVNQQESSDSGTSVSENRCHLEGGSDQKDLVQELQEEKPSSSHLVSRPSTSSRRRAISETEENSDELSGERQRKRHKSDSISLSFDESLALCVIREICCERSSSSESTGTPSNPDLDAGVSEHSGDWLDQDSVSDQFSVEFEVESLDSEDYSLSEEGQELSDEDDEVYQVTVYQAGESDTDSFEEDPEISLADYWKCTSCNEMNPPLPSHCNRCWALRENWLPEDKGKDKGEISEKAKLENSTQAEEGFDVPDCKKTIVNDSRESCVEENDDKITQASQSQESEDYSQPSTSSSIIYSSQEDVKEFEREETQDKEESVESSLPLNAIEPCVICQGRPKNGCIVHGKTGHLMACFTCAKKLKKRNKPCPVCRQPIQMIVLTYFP
SKKanGAS inh: inhibitors of SKKanGAS S. pyogenes growth in kanamycin (SK-promoter or general growth effect) | 1.3% of 300,000 active | inhibition, % at 7.5 µM | BacTiter-Glo, 6 h;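 active means mean replicate score, as percent of positive control median, at least 50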;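 further: strain carries kanamycin resistance gene driven by streptokinase promoter and grows in 40 µg/ml kanamycin; loss of luminescence reflects streptokinase promoter inhibition or plain growth inhibition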
Mdm2 MdmX conf: human Mdm2/MdmX binding inhibition, confirmed; shares compounds with Mdm2 MdmX PPI; luminescent assay; inhibition, % at 8 µM; 55% of 10,000 active; AID 489028; in the data active means inhibition above about 40%
FLuc counter: inhibits full-length luciferase, flagging false Mdm2/MdmX hits. 77% of 6,200 active. inhibition, % at 8 µM. shares compounds with Mdm2 MdmX PPI. SaOS-2 full-length luciferase counterscreen, luminescence;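 active means mean inhibition at 8 µM reaching about 37%, which flags the compound as non-specific, limit read from the data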;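 further: p53-null SaOS-2 cells with luciferase driven by a doxycycline-inducible promoter; compound on cells about two nights before reading with doxycycline added after day one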
Large screens that a line does not name were inactive (follow-up assays come after a bar, where shown).

O=C(CSc1ccc2ccccc2n1)N/N=C/c1ccccc1O	Mdm2 MdmX PPI 60.6, SKKanGAS inh 95.0 | Mdm2 MdmX conf 68.5 | FLuc counter 74.0
CCC/C(C#Cc1ccc(N(C)C)cc1)=C1/c2ccccc2C(=O)N1c1ccccc1	Mdm2 MdmX PPI 51 (no result: SKKanGAS inh) | Mdm2 MdmX conf inactive
Cc1cccc(Nc2ncnc3ccc(Br)cc23)c1	Mdm2 MdmX PPI 76 | Mdm2 MdmX conf 59 | FLuc counter inactive
CCN(CC)CCn1c2c(c(SCC(=O)Nc3nc(C)cs3)nc1=O)CCCC2	none
COc1ccc(-c2cc(=O)oc3cc(OC(=O)C4CCCCC4)c(Cl)cc23)cc1	Mdm2 MdmX PPI 75 | Mdm2 MdmX conf 84 | FLuc counter 52
Cc1sc2nc(SCC(=O)C(C)(C)C)n(Cc3ccco3)c(=O)c2c1C	none
CCN1C(=O)/C(=C2/Sc3ccc(OC)cc3N2C)SC1=Nc1cccc(O)c1	Mdm2 MdmX PPI 96.9 | Mdm2 MdmX conf inactive
O=C(COc1cccc(F)c1)NNC(=O)Cc1ccc(Br)cc1	none (no result: CSC inhib, SKKanGAS inh)
Cc1ccc(C)c(S(=O)(=O)N2CCN(C(=O)/C=C/c3ccco3)CC2)c1	none (no result: CSC inhib, SKKanGAS inh)
Cc1cccc(S(=O)(=O)NC(=O)C2(C)CCN2C(=O)Cc2ccccc2)c1 (stereo not given)	none (no result: CSC inhib, Beta cell apopt, GRIN3A LBD mod, Mdm2 MdmX PPI, SKKanGAS inh)
O=C(Nc1c2c(nn1-c1ccccc1)CS(=O)C2)c1ccc2c(c1)OCO2 (stereo not given)	none
CCOc1ccccc1NC(=O)c1cc(C(=O)c2cc(Br)ccc2O)coc1=N	GRIN3A LBD mod 25, Mdm2 MdmX PPI 55 (no result: SKKanGAS inh) | Mdm2 MdmX conf 60 | FLuc counter 69
Cn1nnnc1Sc1ncnc2scc(-c3cccc(F)c3)c12	Mdm2 MdmX PPI 97.7 (no result: SKKanGAS inh) | Mdm2 MdmX conf 98.6 | FLuc counter 53.4
Cc1cc(C(=O)OCC(=O)N2CC(C)OC(C)C2)ccc1[N+](=O)[O-] (stereo not given)	none
CC(C)(C)NC(=O)C(c1cccs1)N(C(=O)c1csnn1)c1ccccc1F (stereo not given)	none
OC(c1cccc(Cl)c1)c1ncc(-c2ccc(C(F)(F)F)cc2)[nH]1 (stereo not given)	none (no result: CSC inhib, Beta cell apopt, GRIN3A LBD mod, Mdm2 MdmX PPI, SKKanGAS inh)
O=C1NC[C@H](CCCCN2C[C@H](Cc3ccccc3)N(CC3CCCCC3)C(=O)C2=O)N(CCc2ccccc2)C1=O	none (no result: CSC inhib, Beta cell apopt, GRIN3A LBD mod, Mdm2 MdmX PPI, SKKanGAS inh)
Cc1cccc(NC(=O)COC(=O)CN2C(=O)c3ccccc3C2=O)c1C	none (no result: CSC inhib, Beta cell apopt, GRIN3A LBD mod, Mdm2 MdmX PPI, SKKanGAS inh)
O=C(COc1ccc(F)cc1Cl)Nc1ccc(S(=O)(=O)Nc2nccs2)cc1	none
CC(C)n1cc(CN2CCC(C(=O)Nc3cccc(-c4cccc(Cl)c4)c3)CC2)cn1	Mdm2 MdmX PPI 99 | Mdm2 MdmX conf 47 | FLuc counter 66
COc1ccc(CCNC(=O)c2ccccc2NC(=O)CN2CCN(c3ccccc3O)CC2)cc1	Mdm2 MdmX PPI 54 (no result: CSC inhib, Beta cell apopt, SKKanGAS inh) | Mdm2 MdmX conf 45 | FLuc counter 97
Cc1ccccc1NC(=O)N1CCN(S(=O)(=O)c2ccccc2)CC1	none
COc1ccc(OC)c(CN2C(=O)CSCC2(C)C(=O)NCc2ccccc2)c1 (stereo not given)	none (no result: CSC inhib, Beta cell apopt, GRIN3A LBD mod, Mdm2 MdmX PPI, SKKanGAS inh)
O=c1[nH]c2ccc(Cl)cc2c(-c2ccccc2)c1SC(=S)N1CCCCC1	Mdm2 MdmX PPI 61, SKKanGAS inh 66 | Mdm2 MdmX conf 44 | FLuc counter 57
Cc1c(-c2ccc(Cl)cc2)oc(=O)c2c(N)n(-c3ccccc3)nc12	Mdm2 MdmX PPI 86 | Mdm2 MdmX conf inactive
COc1ccc(C2c3c(ncn(Cc4ccco4)c3=N)Oc3ccc4ccccc4c32)cc1 (stereo not given)	CSC inhib 93.9, Mdm2 MdmX PPI 87.7 | Mdm2 MdmX conf 53.2 | FLuc counter 88.5
COc1ccc(C2CC(c3cccs3)=NN2C(=O)CSC2=NCCS2)cc1 (stereo not given)	Mdm2 MdmX PPI 54, SKKanGAS inh inconclusive | Mdm2 MdmX conf inactive
Cc1ccc(-c2nc(-c3ccccn3)no2)cc1	Mdm2 MdmX PPI 85.5, SKKanGAS inh 59.2 | Mdm2 MdmX conf 86.0 | FLuc counter 52.8
COC(=O)c1ccc2c(=O)n(Cc3ccco3)c(SCC(=O)Nc3ccc(C)c(Cl)c3)nc2c1	Mdm2 MdmX PPI 67.8 | Mdm2 MdmX conf inactive
Cn1nnnc1Sc1ncnc2scc(-c3cccc(C(F)(F)F)c3)c12	Mdm2 MdmX PPI 100.4 (no result: CSC inhib, SKKanGAS inh) | Mdm2 MdmX conf 99.4 | FLuc counter 53.4
COC(=O)c1ccc(CSc2nc3ccccc3c(=O)n2C)o1	none
O=C(Nc1cccc(Cl)c1)c1nc[nH]c1C(=O)NCCCCNC(=O)c1[nH]cnc1C(=O)Nc1cccc(Cl)c1	Mdm2 MdmX PPI 86 (no result: CSC inhib, SKKanGAS inh) | Mdm2 MdmX conf inactive
COc1ccc(OC)c(Nc2nc(N)nc(CCl)n2)c1	Mdm2 MdmX PPI 82 | Mdm2 MdmX conf 84 | FLuc counter 41
Cc1cccc(NC(=O)/C(C#N)=C/c2cn(CC(=O)NCc3ccco3)c3ccccc23)c1C	Mdm2 MdmX PPI 90 | Mdm2 MdmX conf 49 | FLuc counter 65
Nc1ncnc2oc(-c3ccco3)c(-c3ccco3)c12	Mdm2 MdmX PPI 52.4 (no result: CSC inhib, Beta cell apopt) | Mdm2 MdmX conf inactive
CCOc1ccc2nc(-c3ccccc3)nc(SCC(=O)Nc3ncc(C)s3)c2c1	Mdm2 MdmX PPI 74.9 | Mdm2 MdmX conf inactive
Cc1cc(=O)[nH]c(N/N=C/c2c[nH]c3ccccc23)n1	none
COc1ccc(NC(=O)CC2Oc3ccccc3NC2=O)c(OC)c1 (stereo not given)	none
CC1=NN(c2ccc(C)c(C)c2)C(=O)/C1=C\C=C\c1ccc([N+](=O)[O-])o1	Beta cell apopt 84, Mdm2 MdmX PPI 77 | Mdm2 MdmX conf 57 | FLuc counter 41
CS(=O)(=O)c1nc([N+](=O)[O-])nn1CCCc1ccccc1	Mdm2 MdmX PPI 55.2 | Mdm2 MdmX conf inactive
Cc1ccc(CN2CCN(/N=C\C=C\c3ccccc3)CC2)cc1	none
CCOC(=O)c1sc(N)c(C(=O)Nc2ccccc2OC)c1C	Mdm2 MdmX PPI 56 | Mdm2 MdmX conf 65 | FLuc counter 57
COC(=O)c1c(NC(=O)c2ccccc2[N+](=O)[O-])sc2c1CC(C)(C)NC2(C)C	none
CC(C)=CCC/C(C)=C/CCC(C)NCCN1CCNCC1 (stereo not given)	none (no result: MPTP block, GRIN3A LBD mod)
COc1ccc(C2CC(c3cccc(F)c3)=NN2c2ccc(S(N)(=O)=O)cc2)cc1 (stereo not given)	GRIN3A LBD mod 36.8, Mdm2 MdmX PPI 80.9 (no result: CSC inhib, Beta cell apopt, SKKanGAS inh) | Mdm2 MdmX conf inactive
